Assay outcomes from PubChem BioAssay.
Compounds with a hit are over-represented: about 6.2% of the library has one in this group of screens.
FMDV inh – blocks foot and mouth disease virus | Potency, µM (titrated, usually from 57.9 µM), for the others: at the highest dose activity change, negative = inhibition, most hits filed as inhibitors | 1.2% of 410,000 active | FMDV antiviral cell-based qHTS; calls by dose curve; tested in HEK293T cells; also: read-out not given here; potency is read from the fitted curve at half-maximal effect; nearly all actives have a fitted effect of over 45% in size
MARV entry inh – inhibitors of Marburg virus binding or cell entry. Potency, µM (doses to about 37.8 µM), inactives show top-dose activity change, negative = inhibition, most hits filed as inhibitors. 1.8% of 300,000 active. Marburg virus pseudotyped entry inhibition, cell reporter; calls by dose curve; tested in HEK293 cells; also: potency is read from the fitted curve at half-maximal effect
Lassa entry inh – inhibitors of Lassa virus binding or cell entry. Lassa virus pseudotype entry inhibition, cell reporter. Potency, µM (series often up to 37.9 µM), for inactives: at the top dose activity change, negative = inhibition, hits mostly inhibitors. 1.2% of 300,000 active. AID 540256; calls by dose curve; tested in HEK293 cells; also: potency is read from the fitted curve at half-maximal effect; nearly all actives have a fitted effect of over 50% in size
HCMV antiviral – blocks human cytomegalovirus replication | HFF cells, HCMV-luciferase reporter, 72 h; stronger effect = lower value | 4.5% of 410,000 active | AID 1259415 | activity change, negative = inhibition, % at 57.5 µM; in the data active = activity change below about -60%; inconclusive = no clear call, values can overlap the other calls; inactive = above about -39%
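Cell-based, HFFs, 1000 cells/well, 16 h 37C; cpds in DMSO + HCMV-luc, MOI 1 PFU/cell; 72 h 37C; OneGlo luminescence after 5 min RT; norm. to buffer vs Salinomycin 10uM.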
Numbers without * were called inactive; [ ] = another dose, or the depositor's remark. % is scaled to controls: 0 for no effect and ±100 for the full control effect.

COC(=O)CC=C[C@H](C)[C@@H](OCc1ccccc1Br)C(C)C was read as MARV entry inh 14%[14.2 µM] and Lassa entry inh inconclusive.
O=C(N/N=C\c1c(F)c(F)c(F)c(F)c1F)c1ccc(-c2ccccc2)cc1 was read as FMDV inh 8%, MARV entry inh 10%, Lassa entry inh 6% and HCMV antiviral -69*.
Screening Cc1cc(/C=C2\Sc3ccccc3N2C)cc(C)[n+]1CC1CCCO1 (stereo not given) returned FMDV inh inconclusive, MARV entry inh inconclusive, Lassa entry inh inconclusive and HCMV antiviral -100*.
Screening CCN(CC)CCOc1nnc(-c2ccc(OC)cc2)c2ccccc12 returned FMDV inh 11% and HCMV antiviral -72*.
For Cc1ccc(S(=O)(=O)Nc2ncnc3sc(C)c(C)c23)cc1 the results were FMDV inh -14%, MARV entry inh -8%, Lassa entry inh -8% and HCMV antiviral 0.
`CC(C)N(Cc1nc(-c2ccccc2)no1)C(=O)c1ccc(Cl)cc1` gave FMDV inh -25% and HCMV antiviral -89*.
For Fc1ccc(C(OCCN2CCN(CCCc3ccccc3)CC2)c2ccc(F)cc2)cc1 the results were FMDV inh inconclusive, MARV entry inh 7.1µM*, Lassa entry inh 3.7µM* and HCMV antiviral -99*.
CN1[C@@H]2CC[C@H]1CC(O[C@@H](c1ccccc1)c1ccc(Cl)cc1)C2 (stereo not given in full) was read as FMDV inh -21% and MARV entry inh 3.2µM*.
For CCOC(=O)CC1(Cc2ccccc2)Oc2ccccc2O1 the results were HCMV antiviral -35.
Screening Cc1ccc(Cl)cc1NC(=O)N1CCC2(CC1)Oc1ccccc1C(=O)N2Cc1ccccc1F returned FMDV inh -24%, MARV entry inh -2%[46.1 µM] and HCMV antiviral 15.
Screening O=C(c1cccs1)N1CCCC1 returned FMDV inh 13%, MARV entry inh 13%, Lassa entry inh -17% and HCMV antiviral 46.
O=C(CCN1CCOCC1)NNC(=O)/C(=C/c1ccccc1)NC(=O)c1ccccc1 was read as FMDV inh -10%, MARV entry inh inconclusive, Lassa entry inh 11µM* and HCMV antiviral 1.
For CC(=O)Nc1ccc(NC(=O)c2oc3c(c2C)-c2nn(Cc4ccccc4Cl)cc2CC3)cc1 the results were FMDV inh -29%, Lassa entry inh 20%[46.1 µM] and HCMV antiviral -32.
`COc1ccccc1Cc1c(C(C)(C)C)nc2c(C)cc(Br)cn12` gave HCMV antiviral -12.
`COc1ccc(-c2nc(CN3CCC(C(=O)NCc4ccc(F)cc4)CC3)c(C)o2)cc1OC` gave FMDV inh 9%, MARV entry inh 12%[46.1 µM], Lassa entry inh -11%[46.1 µM] and HCMV antiviral 4.
Screening COc1ccc(C2CC(c3cccc(F)c3)=NN2c2ccc(S(N)(=O)=O)cc2)cc1 (stereo not given) returned FMDV inh inconclusive, MARV entry inh 0% and HCMV antiviral 4.
CC(=O)N1CCN(c2ccc(Nc3nc(C)nc4c3oc3ccccc34)cc2)CC1 was read as FMDV inh 25µM*, MARV entry inh -22%, Lassa entry inh 28% and HCMV antiviral -20.
`CCCCNc1ccc(C(CC(N)=O)NC(=O)Cc2cccc3ccccc23)cc1[N+](=O)[O-]` (stereo not given) gave FMDV inh -16% and HCMV antiviral 9.
Screening COCC(=O)Nc1nc(-c2ccc([N+](=O)[O-])cc2)cs1 returned FMDV inh 11% and HCMV antiviral -89*.
`CCOC(=O)CSC1=C(C#N)C(c2ccc3c(c2)OCO3)CC(=O)N1` (stereo not given) gave FMDV inh -28%, MARV entry inh 16µM*, Lassa entry inh -29% and HCMV antiviral -13.
For Cc1cc(Oc2ccc(-c3ccccc3)cc2)nc(N2CCOCC2)n1 the results were FMDV inh inconclusive, MARV entry inh 11µM*, Lassa entry inh 4µM* and HCMV antiviral 19.
O=C(C1CCC(CNS(=O)(=O)c2ccc(Br)s2)CC1)N1CCN(c2ccccc2)CC1 (stereo not given) was read as FMDV inh inconclusive, MARV entry inh 3%[46.1 µM], Lassa entry inh 0%[46.1 µM] and HCMV antiviral -1.
For CSc1ccc(/C=C/C(=O)c2ccc(O)cc2)cc1 the results were FMDV inh -36%, MARV entry inh -20%, Lassa entry inh -32% and HCMV antiviral -5.
O=C(COc1ccccc1)Nc1ccc(S(=O)(=O)NCc2ccco2)cc1 was read as FMDV inh 38%, MARV entry inh inconclusive, Lassa entry inh 23µM* and HCMV antiviral 9.
`CC(Oc1ccccc1)C(=O)NCC1Cc2cc(F)cc(-c3ccccn3)c2O1` (stereo not given) gave FMDV inh -13%.
O=[N+]([O-])c1ccc(N/N=C/c2cccc(O)c2)cc1 was read as FMDV inh 10%, MARV entry inh inconclusive, Lassa entry inh 3%[46.1 µM] and HCMV antiviral 122.
`CCc1ccccc1-n1c(SCC(=O)Nc2ccc(C)cc2)nc2n[nH]c(C)c2c1=N` gave FMDV inh inconclusive, Lassa entry inh inconclusive and HCMV antiviral -69*.
For Fc1cccc(F)c1-n1c(CN2CCOCC2)csc1=S the results were FMDV inh -21% and HCMV antiviral 2.
`N#Cc1ccsc1NC(=O)CN1C(=O)NC2(CCCC2)C1=O` gave HCMV antiviral -5.
Screening COc1ccc(Nc2ncnc3ccc(Br)cc23)cc1OC returned FMDV inh -9%, MARV entry inh inconclusive and Lassa entry inh -15%.
Screening COC(=O)c1cc(NC(=O)c2c(F)c(F)c(F)c(F)c2F)cc(C(=O)OC)c1 returned FMDV inh 0%, MARV entry inh inconclusive, Lassa entry inh inconclusive and HCMV antiviral -63*.
Screening Nc1c(N=Nc2ccc(-c3ccc(N=Nc4cc(S(=O)(=O)O)c5ccccc5c4N)cc3)cc2)cc(S(=O)(=O)O)c2ccccc12 returned MARV entry inh 14µM* and Lassa entry inh inconclusive.
For COc1cc(C(CC2=CCCCC2)NC(=O)C(F)(F)F)cc(OC)c1OC (stereo not given) the results were MARV entry inh 1%[14.2 µM].
Screening COc1ccc(-c2coc3ncnc(N)c23)cc1 returned Lassa entry inh 4%.
Screening COc1cccc(C=Nc2ccccc2C#N)c1O returned FMDV inh -13%, MARV entry inh 10%, Lassa entry inh 4% and HCMV antiviral 8.
Screening CCOc1ccc(C2=Nn3c(nnc3-c3ccccc3)SC2)cc1Cl returned FMDV inh 11%, MARV entry inh inconclusive, Lassa entry inh 3% and HCMV antiviral -102*.
For COCC(=O)N1C[C@H]2CON(C)[C@H]2C[C@H]1c1cccc(-c2cc(Cl)cc(Cl)c2)c1 the results were HCMV antiviral -8.
Screening O=C1OC(Nc2nc3ccccc3s2)c2ccccc21 (stereo not given) returned FMDV inh 26%, MARV entry inh 13%, Lassa entry inh 24% and HCMV antiviral 65.
